This is an account of results in PubChem BioAssay (NCATS).

Values joined by “and” are separate entries in the source; they are usually repeats but may differ in a detail not shown here. Equal entries are not always repeated. Records with an inconclusive call do not appear. Where a call stands in place of a potency, no number is given. A structure can be active in one record and inactive in another. Active and inactive are the calls of the source. The call rests on the fitted dose curve; in most records, active means well fitted inhibition curve with a large enough effect; inconclusive means small, poorly fitted or top-dose-only effect; inactive means flat fitted curve, though single readings scatter.
Potency means the concentration at half of the fitted maximal effect.

The test in a line: P-glycoprotein substrates identified in KB-8-5-11 adenocarcinoma cell line, qHTS therapeutic library screen (AID 1346987). Further: nearly all actives have a fitted effect of over 65% in size. Particulars: KB-8-5-11 (P-gp overexpressing) viability, CellTiter-Glo, 72 h; series mostly up to 44.5 µM. A digest of the protocol:
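Compounds are pinned in dose-response onto KB-8-5-11 cells (500 cells/well, colchicine-free medium) and left 72 h at 37 degree C. CellTiter-Glo luminescence then yields AC50 values.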
In general terms: In qHTS, concentration-response curves come from the screen itself.
With `COc1nc(C)cnc1NS(=O)(=O)c1cccnc1-c1ccc(-c2nnco2)cc1`, the Potency entry is “inactive”.

With `C[C@@H](N)c1ccc(C(=O)Nc2ccnc3[nH]ccc23)cc1`, the Potency result was “inactive”.

For `CCCC1OC2C[C@@H]3[C@H]4CCC5=CC(=O)C=C[C@]5(C)[C@H]4C(O)C[C@]3(C)[C@]2(C(=O)CO)O1` (stereo not given in full), the Potency entry is “inactive”.

For the compound `O=C(O)C1=NC(C(=O)O)CC(C=CN2c3cc(O)c(OC4OC(CO)C(O)C(O)C4O)cc3CC2C(=O)O)=C1` (stereo not given), the Potency entry is “inactive”.

As for `Cc1cc2nc3c(=O)[nH]c(=O)nc-3n(CC(O)C(O)C(O)CO)c2cc1C` (stereo not given), the Potency entry is “inactive”.

Take `Cc1ccc(S(=O)(=O)OCC(=O)Nc2ccc(C(=O)O)c(O)c2)cc1`: the Potency entry was “inactive”.

As for `CC1(C)OC2CC3C4CC(F)C5=CC(=O)C=CC5(C)C4C(O)CC3(C)[C@]2(C(=O)CO)O1` (stereo not given in full), the Potency entry is “inactive”.

`Cc1ccc(C(=O)N(CCCN)[C@@H](c2oc3cc(Cl)ccc3c(=O)c2Cc2ccccc2)C(C)C)cc1`: the Potency was 0.0833 µM (active).

As for `CN1c2ccccc2C(=O)N2CCc3c([nH]c4ccccc34)C21` (stereo not given), the Potency result is “inactive and 1.84 µM (active)”.

On to `Cc1cc(C(C)Nc2ccccc2)c2nc(N3CCOCC3)cc(=O)n2c1` (stereo not given), for which the Potency entry was “inactive”.

On to `CCN1C[C@H](C)n2c(c(O)c3c(=O)n(Cc4ccc(F)c(Cl)c4)nc(C(=O)NC)c32)C1=O`, for which the Potency entry was “inactive”.

Take `NCC1CCC(C(=O)O)CC1` (stereo not given): the Potency entry is “inactive”.

In the case of `CCNC(=O)CCCC=CC[C@@H]1[C@H](C=CC(O)CCc2ccccc2)[C@@H](O)C[C@@H]1O` (stereo not given in full), the Potency result is “inactive”.

In the case of `c1cc(OCCN2CCCCC2)cc(-c2n[nH]c3ccc(-c4ncn[nH]4)cc23)c1`, the Potency entry was “inactive”.

As for `O=C(NC[C@H](O)CO)c1ccncc1Nc1ccc(I)cc1F`, the Potency entry was “inactive”.

Consider `COc1cc2ncn(-c3cc(OCc4ccccc4S(C)(=O)=O)c(C#N)s3)c2cc1OC`, for which the Potency entry was “inactive”.

`COc1cc(Nc2nc3ccccc3nc2NS(=O)(=O)c2ccc(NC(=O)c3ccc(C)c(OC)c3)cc2)cc(OC)c1`: the Potency result was “inactive”.

Consider `CNC(=O)[C@H](CC1=CN=C2C=CCC=C12)NC(=O)[C@@H](CC(=O)NO)CC(C)C`, for which the Potency result is “inactive”.

Take `CN(C)c1ccccc1CN1CCCN(Cc2ccccc2N(C)C)C1c1ccncc1`: the Potency result was “inactive”.

Take `C[C@H](c1ccc(F)cc1CCCC(=O)O)N(c1cc(F)ccc1F)S(=O)(=O)c1ccc(Cl)cc1`: the Potency result is “inactive”.

Regarding `CCCCC[C@H](O)C=C[C@H]1[C@H](O)CC(=O)[C@H]1CCCCCCC(=O)O`, the Potency entry is “inactive”.

Consider `Cc1cnc(-c2cc(N3CCN(C(=O)CCS(C)(=O)=O)CC3)ncc2Cl)c(C)c1`, for which the Potency entry was “inactive”.

`COc1cc(F)c(C(C)C)cc1-c1ccc(C(F)(F)F)cc1CN1C(=O)O[C@H](c2cc(C(F)(F)F)cc(C(F)(F)F)c2)[C@@H]1C`: the Potency result was “inactive”.

As to `CCN1CCN(c2ccc(Nc3cc(N(C)C(=O)Nc4c(Cl)c(OC)cc(OC)c4Cl)ncn3)cc2)CC1`, the Potency entry is “inactive and 16.4 µM (active)”.

For `CNC(=O)c1ccc2c(C(=Nc3cccc(CN(C)C)c3)c3ccccc3)c(O)[nH]c2c1`, the Potency entry is “inactive”.

On to `CN(C)CCOc1ccc(C(=C(CCCl)c2ccccc2)c2ccccc2)cc1`, for which the Potency result was “inactive”.

Turning to `Nc1[nH]nc2nnc(-c3c(-c4ccccc4)nn4ccccc34)cc12`, the Potency entry was “inactive”.

Consider `Cc1cc(CS(=O)(=O)c2ccccc2)cc(OCc2ccc(CN3CCC[C@H]3CO)cc2)c1`, for which the Potency is 4.18 µM (active).

As to `COC(=O)N1CCN(Cc2cccc(NC(=O)Nc3ccc(C)nc3)c2F)CC1`, the Potency result is “inactive”.

With `CC[C@H](C=C[C@@H](C)[C@H]1CC[C@H]2[C@@H]3CC=C4C[C@@H](O)CC[C@]4(C)[C@@H]3CC[C@]12C)C(C)C`, the Potency result is “inactive”.

Regarding `CN(C)CCN(Cc1ccc(Cl)cc1)c1ccccn1`, the Potency entry is “inactive”.

Regarding `CC(=O)N1CCN(c2ccc(OCc3nn(C)c(C)c3-c3cccc4c(CCCOc5cc(C)c(Cl)c(C)c5)c(C(=O)O)n(Cc5cccnc5)c34)cc2)CC1`, the Potency result was “inactive”.

With `CC(C)CN(C[C@H](O)[C@H](Cc1ccccc1)NC(=O)O[C@H]1CCOC1)S(=O)(=O)c1ccc(N)cc1`, the Potency result is “inactive”.

For `CC(C)CN(C[C@@H](O)[C@H](Cc1ccccc1)NC(=O)O[C@H]1CO[C@H]2OCC[C@H]21)S(=O)(=O)c1ccc(N)cc1`, the Potency result is “inactive”.

Regarding `O=c1cc(-c2ccc(O)c(O)c2)oc2cc(O)cc(O)c12`, the Potency entry is “inactive”.

Take `Cc1ccc(NC(=O)Nc2cc(C(F)(F)F)ccc2F)cc1Nc1ccc2c(c1)NC(=O)C2=Cc1ccc[nH]1`: the Potency is 10.5 µM (active).

With `Oc1ccc(C=Cc2cc(O)cc(O)c2)cc1`, the Potency entry was “inactive”.

As to `CN1CCN2c3ncccc3Cc3ccccc3C2C1` (stereo not given), the Potency result is “inactive”.

Regarding `NS(=O)(=O)c1cc(Cl)c(Cl)c(S(N)(=O)=O)c1`, the Potency entry is “inactive”.

For the compound `N=C1SC(=Cc2ccc(-c3ccc4c(c3)C(=O)NC4=O)o2)C(=O)N1c1ccc(Br)cc1`, the Potency result is “inactive”.
